High-throughput results: PubChem BioAssay, several laboratories
An excerpt weighted towards active compounds, which were near 1.5% of everything screened.
S1P4 ag: activates the human S1P4 receptor; 220,000 tested, 0.35% active; S1P4-expressing cell line, agonist reporter assay; O95977; activation, % at 4.98 µM; AID 1509; in the data active = activation above about 11%;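 note: 0% = DMSO vehicle and 100% = reference agonist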
Target sequence (O95977 whole entry, looked up): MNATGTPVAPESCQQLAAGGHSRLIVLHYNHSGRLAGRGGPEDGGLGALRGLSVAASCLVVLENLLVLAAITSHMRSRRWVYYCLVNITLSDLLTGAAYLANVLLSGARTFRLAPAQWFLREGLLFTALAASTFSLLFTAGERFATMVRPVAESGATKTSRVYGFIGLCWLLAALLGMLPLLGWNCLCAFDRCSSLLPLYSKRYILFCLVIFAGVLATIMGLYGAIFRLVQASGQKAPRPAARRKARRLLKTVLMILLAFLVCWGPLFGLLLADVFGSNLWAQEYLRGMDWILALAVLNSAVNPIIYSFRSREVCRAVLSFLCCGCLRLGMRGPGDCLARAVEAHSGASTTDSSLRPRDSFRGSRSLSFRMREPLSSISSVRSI
S1P4 antag: antagonists of human S1P4 receptor | O95977 | S1P4-expressing cells, antagonist mode, reporter read-out | inhibition, % at 4.98 µM | 220,000 tested, 0.26% active | AID 1510; in the data active = inhibition above about 29%;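 note: 0% = wells stimulated with agonist and 100% = vehicle wells without agonist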
Insulin prom up: MIN6 insulin promoter up-regulation; 190,000 tested, 0.3% active; AID 1625; z-score at 5 µM; MIN6 insulin promoter-GFP reporter, high-content imaging; hits give high values;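 active = z-score above 3 at 5 µM with at least 500 cells counted in the well; inconclusive = wells under 500 cells, flagged as cytotoxic or low count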
S1P3 antag: blocks the human S1P3 receptor; CHO S1P3 NFAT-BLA reporter, FRET fluorescence, antagonist mode; AID 485; inhibition, % at 4.98 µM; Q99500; 170,000 tested, 0.27% active;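 active = inhibition above the plate cutoff, the mean inhibition of test wells on that plate plus 3 SD, cut at about 28% in these data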;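 note: cells challenged with S1P at its EC80 of 0.8 µM; blue over green emission ratio from cleaved BLA substrate after 4 h stimulation; 0% = S1P-stimulated wells and 100% = unstimulated DMSO-only wells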
Target sequence (Q99500 whole entry, looked up): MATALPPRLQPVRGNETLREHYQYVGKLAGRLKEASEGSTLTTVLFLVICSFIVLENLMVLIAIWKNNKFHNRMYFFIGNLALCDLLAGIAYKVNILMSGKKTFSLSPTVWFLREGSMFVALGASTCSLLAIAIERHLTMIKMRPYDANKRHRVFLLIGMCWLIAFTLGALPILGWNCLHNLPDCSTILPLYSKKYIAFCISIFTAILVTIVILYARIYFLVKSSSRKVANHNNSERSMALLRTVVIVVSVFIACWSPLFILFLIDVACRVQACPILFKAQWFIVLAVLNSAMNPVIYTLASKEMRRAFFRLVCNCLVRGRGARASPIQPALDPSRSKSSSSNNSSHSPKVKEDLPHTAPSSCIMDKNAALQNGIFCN
INS promoter inh: TRM-6 insulin promoter activity inhibition | TRM-6 cells (human fetal islet line), insulin promoter-eGFP reporter, imaging; reporter expression induced with tamoxifen | inhibition, % at 2 µM | 130,000 tested, 0.9% active;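 active = inhibition above the mean plus 3 SD, with well images judged a real hit on visual review, cut at about 60% in these data, passing the limit was not always enough; inconclusive = inhibition over the cutoff but images rejected on review; inactive = inhibition not above the cutoff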
Hsp70 activator: switches on Hsp70 transcription | activation, % at 10 µM | HeLa Hsp70 promoter luciferase reporter, luminescence; scaled: vehicle 0, proteasome-inhibitor control 100% | 200,000 tested, 0.04% active;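 active = activation above the mean across all tested compounds plus 3 SD, cutoff set per campaign, cut at about 5.5% in these data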;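 note: 100% = MG132 at 30 µM as the positive control and 0% = DMSO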
Numbers without * were called inactive; ? = inconclusive; nt = no result shown.

SMILES | S1P4 ag | S1P4 antag | Insulin prom up | S1P3 antag | INS promoter inh | Hsp70 activator
COc1ccc(OC)c(C(=O)c2ccccc2)c1 | -2.6 | -28.4 | nt | nt | 81.0* | -0.3
N#CCC(=O)Nc1ccc(C(=O)OCC(=O)Nc2cccc(C(F)(F)F)c2)cc1 | 0.0 | -18.2 | 0.15 | 1.6 | nt | -0.2
COc1ccc(-c2nc(C#N)c(N3CCC(C(N)=O)CC3)o2)cc1OC | 0.6 | -0.1 | -0.5 | nt | 75.0* | 0.1
C/C(=N\S(=O)(=O)c1ccc(C)cc1)N1CCN(S(=O)(=O)c2ccccc2)C1 | 0.2 | -11.5 | 3.52* | -1.7 | nt | -0.3
O=C1CCC(=O)N1N1C(=O)C2C3c4ccccc4C(c4ccccc43)C2C1=O (stereo not given) | -0.4 | 10.3 | 0.23 | -10.9 | nt | -0.1
CCCCOC(=O)CSc1n[nH]c(=O)[nH]c1=O | 1.8 | -9.7 | nt | nt | 78.6* | 0.0
COc1nc(Nc2nc3ccccc3c(=O)[nH]2)nc2ccc(C)cc12 | -0.6 | -9.4 | ? | 69.9* | nt | nt
Cc1cc(C)nc(NS(=O)(=O)c2ccc(N/C=C\C(=O)c3ccc(Cl)cc3)cc2)n1 | -2.0 | -12.1 | -0.38 | nt | 70.0* | -0.2
CS(=O)(=O)N1N=C(c2cccs2)CC1c1ccccc1O (stereo not given) | -0.7 | 0.7 | 1.62 | 5.7 | nt | -0.2
COc1ccc(C2c3c(-c4ccccc4)n[nH]c3C(=O)N2c2ccc(C(=O)O)cc2)cc1 (stereo not given) | -0.8 | -5.7 | 0.22 | 1.3 | nt | nt
COc1ccc(OC)c(NC(=O)CSc2ncccc2C(=O)O)c1 | -1.6 | -0.7 | nt | 19.1 | -13.5 | -0.2
ClCC1CN(Cc2ccccc2Cl)CCO1 (stereo not given) | 0.5 | -9.2 | nt | 1.4 | nt | -0.2
CC(C)c1onc(C(=O)N2CCOCC2)c1[N+](=O)[O-] | -0.5 | -6.7 | 0.74 | -3.7 | nt | -0.2
c1ccc(-c2nccc(-c3ccc4c(c3)OCO4)n2)cc1 | 1.3 | -12.9 | -0.94 | -20.1 | nt | -0.1
COc1ccc(CCNC(=O)COC(=O)C23CC4CC(CC(Br)(C4)C2)C3)cc1 | 1.7 | -24.2 | 0.44 | -13.8 | -10.8 | 0.0
COc1ccc(N2CCN(c3ccc(N4C(=O)CC(C)C4=O)cc3[N+](=O)[O-])CC2)cc1 (stereo not given) | 0.2 | -2.6 | 0.05 | 9.9 | 76.9* | -0.3
O=C(N/N=C/c1cn(-c2cccs2)nc1-c1ccccc1)c1ccccc1O | -0.7 | 0.5 | -0.61 | -2.0 | 9.8 | -0.5
O=C(Nc1nc2ccccc2n1CCN1CCCC1)c1ccc(Cl)cc1 | -0.8 | -1.2 | -0.56 | -9.1 | -21.9 | 0.1
O=C(O)c1ccc(S(=O)(=O)c2ccc3c(c2)C(=O)N(Cc2ccco2)C3=O)cc1 | -0.4 | -10.2 | 1.02 | 105.7* | 41.3 | -0.4
Cc1cc(=O)oc2cc(OCC(=O)OCC(=O)NC3CC3)ccc12 | 1.3 | -15.9 | 3.8* | -17.6 | nt | 0.0
c1ccc2c(c1)CC1(CCCC1)n1nnnc1-2 | 0.9 | -12.5 | -0.65 | -0.3 | nt | 0.2
Cc1cc(S(=O)(=O)NC2CCCCC2)c(C)s1 | -0.4 | -8.8 | 3.49* | 6.8 | nt | -0.3
COc1ccc2[nH]c3c(NCCN4CCCCC4)ncnc3c2c1 | -1.2 | 1.8 | -0.94 | -2.5 | 81.2* | -0.4
O=C(CSc1nnc(-c2ccco2)n1CC1CCCO1)c1ccc(F)cc1 (stereo not given) | -1.1 | 2.4 | 0.47 | -1.0 | nt | -0.2
NC(=O)CSc1nnc2ccc(-c3ccco3)nn12 | 0.9 | -6.1 | 0.12 | 3.1 | 68.4* | 0.1
SMILES | S1P4 ag | S1P4 antag | Insulin prom up | S1P3 antag | INS promoter inh | Hsp70 activator
O=C(CN1CCN(c2ccc([N+](=O)[O-])cc2)CC1)Nc1nccs1 | 3.6 | -4.8 | -0.23 | -9.2 | 76.9* | -0.1
CCOC(=O)N1CCN(C(=S)NC)CC1 | -0.4 | 7.0 | -0.1 | nt | 72.4* | -0.2
Cc1csc(=N)n1-c1ccc(Cl)cc1 | -1.5 | 17.9 | 0.33 | nt | 90.9* | 0.5
Cc1ccc(OCc2nnc(NC(=O)c3ccco3)s2)c(C)c1 | -1.2 | 14.3 | -0.98 | nt | nt | -0.5
CCCc1cc(=O)[nH]c(Nc2ccc(OC)c(Cl)c2)n1 | -1.1 | -33.5 | -0.39 | 92.2* | -6.7 | -0.1
N/C(=N\OC(=O)C1CCCCC1)c1cccc([N+](=O)[O-])c1 | -0.8 | -8.9 | 3.01* | nt | 23.3 | -0.1
COc1ccc(/C=C/C(=O)Nc2cc(C)on2)cc1 | 2.5 | -15.8 | 0.6 | 7.0 | 14.3 | 0.0
CCCn1c(CCc2ccccc2)nnc1SCC(=O)N1CCOCC1 | 0.5 | -6.0 | 0.23 | 0.4 | 78.1* | -0.2
CC(=O)c1ccc(NC(=O)CSc2nc(N)c3cc4c(nc3n2)CCCC4)cc1 | 0.6 | -13.9 | -0.87 | -19.7 | 43.8 | -0.3
COc1ccc2nccnc2c1[N+](=O)[O-] | -1.1 | 0.5 | -0.1 | 2.1 | nt | nt
Cc1cc(C)n2c(SCc3c(C)noc3C)nnc2n1 | 0.0 | -8.0 | 0.27 | -7.2 | 80.0* | -0.4
c1ccc(-c2csc(-n3cnnn3)n2)cc1 | 0.4 | -0.7 | 3.13* | -19.5 | -29.0 | -0.1
CCCS(=O)(=O)N1CCN(C(=O)c2cc(OC)cc(OC)c2)CC1 | -1.3 | 5.4 | 0.67 | 94.6* | 9.1 | -0.2
Cc1ccc(OC2=NS(=O)(=O)c3ccccc32)cc1 | 1.2 | 11.9 | -0.73 | nt | 45.8 | -0.5
O=C(Cn1nc(-c2ccccc2)c2ccccc2c1=O)Nc1cccnc1 | 0.4 | -10.2 | -0.24 | nt | 76.7* | -0.4
CC(C)C[C@H](NC(=O)c1nc[nH]c1C(=O)NCc1ccccc1)C(=O)OC(C)(C)C | 0.8 | 11.3 | -0.23 | -25.7 | nt | -0.1
CC(NC(=O)COC(=O)/C=C/c1ccco1)c1ccccc1 (stereo not given) | 0.7 | -18.4 | -0.07 | -5.9 | nt | 0.3
Cc1onc(-c2ccccc2Cl)c1C(=O)Nc1cccc(-c2nc3ncccn3c2C)c1 | 0.8 | -1.8 | -1.76 | nt | 81.8* | 0.3
CCCCn1c(=O)[nH]c2nc3cc(N)ccc3nc2c1=O | 1.6 | -13.1 | 4.83* | 11.5 | nt | -0.2
COc1ccc(C(=O)NC(=S)NC2CCSC2=O)cc1 (stereo not given) | 1.1 | -10.0 | -0.15 | 6.8 | -7.4 | -0.1
O=C(NC1CCCC1)C(c1cccnc1)N(C(=O)c1csnn1)C1CC1 (stereo not given) | -0.4 | -2.2 | 0.19 | -11.9 | nt | 0.2
CCc1nnc(NC(=O)CSc2nc(C)c3c(c2C#N)CCCC3)s1 | 0.0 | -4.2 | -0.98 | nt | 84.6* | -0.3
O=C(NC1CCCC1)C1c2ccccc2C(=O)N1CCCN1CCOCC1 (stereo not given) | 2.5 | -3.2 | -0.07 | -38.4 | 60.0* | -0.2
CCOC(=O)c1c(NC(C)=O)sc2c(O)c(CN3CCN(CC)CC3)ccc12 | -1.2 | -19.1 | -0.84 | 13.5 | 85.7* | -0.4
COc1ccc(CCNC(=O)Nc2cccc([N+](=O)[O-])c2)cc1 | 0.7 | -7.2 | -0.07 | -2.6 | nt | -0.2
